# Screening results from PubChem.
# Hits are enriched below; roughly 1.5% of the tested compounds scored in any of these assays.
# Bcl-xL primary = blocks human Bcl-xL binding to Bim BH3 peptide | GST-Bcl-xL / FITC-Bim BH3 peptide fluorescence polarization | inhibition, % at 10.9 µM | hit rate 0.7% among 320,000 | AID 2129;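 active = inhibition above the mean of all tested compounds plus 3 SD, cutoff set per campaign, cut at about 30% in these data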;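 also: 0% = DMSO wells and 100% = unlabeled Bim-BH3 peptide competitor; inhibitors lower millipolarization by displacing the labeled peptide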
# Target sequence (Q07817 whole entry, looked up): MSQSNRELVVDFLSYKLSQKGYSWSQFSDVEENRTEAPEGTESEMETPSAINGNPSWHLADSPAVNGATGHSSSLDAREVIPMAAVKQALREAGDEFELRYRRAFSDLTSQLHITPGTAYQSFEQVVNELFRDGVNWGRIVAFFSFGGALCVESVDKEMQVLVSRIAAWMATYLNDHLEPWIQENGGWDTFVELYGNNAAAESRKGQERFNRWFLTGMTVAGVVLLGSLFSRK
# MEX-5 binding = C. elegans MEX-5 TCR-2 RNA binding activity | activity score (negative = inhibition of binding), % at 10 µM | MEX-5/FITC-TCR2 RNA binding, fluorescence polarization; active compounds read low | Q9XUB2 | AID 1832 | hit rate 0.38% among 300,000;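 active = inhibition past about -25% in most replicates, and total fluorescence under double the plate's negative control median, limit read from the data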;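 also: 0% = DMSO and -100% = 5 µM competing unlabeled TCR2 RNA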
# EBV gp42 inh = EBV gp42 inhibition. Q1HVG2. Fluorescence polarization binding assay, mP read-out. AID 1085. inhibition, % (tested at 21.74 µM). hit rate 0.42% among 220,000; in the data active = inhibition above about 50%
# MCL1 BIM primary = MCL1-BIM-BH3 interaction inhibition (human) | Q07820 | GST-MCL1 / FITC-Bim-BH3 fluorescence polarization | inhibition, % at 10.9 µM | hit rate 0.68% among 320,000;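 active = inhibition above the mean inhibition of all tested compounds plus 3 SD, set per campaign, cut at about 40% in these data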;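 also: 0% = DMSO wells and 100% = unlabeled Bim-BH3 peptide control; higher means more loss of mP so more displacement of Bim peptide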
# Target sequence (Q07820 whole entry, looked up): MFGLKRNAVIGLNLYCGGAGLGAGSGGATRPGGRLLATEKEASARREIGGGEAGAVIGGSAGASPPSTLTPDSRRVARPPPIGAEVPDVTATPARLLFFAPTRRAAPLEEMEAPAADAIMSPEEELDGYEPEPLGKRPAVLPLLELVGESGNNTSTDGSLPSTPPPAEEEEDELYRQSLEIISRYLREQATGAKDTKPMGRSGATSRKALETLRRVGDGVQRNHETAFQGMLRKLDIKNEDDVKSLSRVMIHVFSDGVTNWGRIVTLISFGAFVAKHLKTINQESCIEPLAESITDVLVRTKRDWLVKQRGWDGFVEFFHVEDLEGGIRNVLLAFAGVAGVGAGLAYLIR
# GLD-1 TGE inh = GLD-1-TGE RNA interaction inhibition (C. elegans) | purified GLD-1 + fluorescein TGE RNA, fluorescence polarization | inhibition, % at 5.96 µM | hit rate 0.44% among 320,000 | Q17339 | AID 2280;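 active = percent inhibition above a per-plate cutoff, the plate mean of test compounds plus 3 SD, cut at about 30% in these data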;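 also: 0% = DMSO wells with GLD-1 and probe and 100% = wells lacking GLD-1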
# E coli Lon inh = E. coli protease La inhibition; inhibition, % at 7.94 µM; P0A9M0; purified E. coli Lon protease, fluorescence polarization; hit rate 0.42% among 360,000; AID 602123; in the data active = inhibition above about 13%, passing the limit was not always enough;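 also: 0% = enzyme with probe and DMSO and 100% = no enzyme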
# * marks the source's active call; other numbers are inactive results; i = inactive; u = inconclusive; x = no result given; + = active, no number.
SMILES,Bcl-xL primary,MEX-5 binding,EBV gp42 inh,MCL1 BIM primary,GLD-1 TGE inh,E coli Lon inh
Cc1nnc2c3ccccc3c(-c3ccc(O)cc3)nn12,-3,-1,-9,-2,2,3
COCCCNC(=O)CC1Oc2ccccc2NC1=O (configuration not stated),3,-1,3,3,10,-2
O=C(Nc1ccccc1N1CCCC1)C1CCCO1 (configuration not stated),x,x,x,x,x,2
COc1ccccc1N1CCN(C(=O)CCNC(=O)c2ccco2)CC1,1,x,x,-1,6,12
CCCCn1nnnc1SCC(=O)Nc1cccc(C)n1,5,3,-21,1,-1,9
Cc1ccc(NC(=O)c2cc(-c3ccc(C)o3)nc3ccccc23)cc1,8,0,-22,13,5,-12
CN(Cc1c(F)cccc1Cl)C(=O)c1ccc(NS(=O)(=O)c2ccc3[nH]c(=O)[nH]c3c2)cc1,1,0,x,5,-3,2
COc1cc(C)ccc1OCc1cc(C(=O)N2CCCCCC2)no1,x,0,x,x,x,-11
CCOC(=O)C(=O)Cc1nc2ccccc2s1,-8,6,-10,-6,46*,-70
COC/C=C/C1=CC2=CC(=O)C(C)(OC(=O)c3cnc4ccccc4n3)C(=O)C2=CN1c1ccc(OC)cc1 (configuration not stated),12,-4,x,14,7,-7
COC(=O)c1c(NC(=O)CC2Nc3ccccc3NC2=O)sc(C)c1C (configuration not stated),0,-32*,-8,-4,-17,-21
Cc1c(N=C2N=C(NC(=O)c3cccs3)c3ccccc32)c(=O)n(-c2ccccc2)n1C,-30,-16,125*,-38,-24,-13
CCCCNC(=O)CC1Nc2ccccc2NC1=O (configuration not stated),32*,-12,7,28,30,5
Cc1ncc([N+](=O)[O-])n1Cc1cccc2ccccc12,5,-2,66*,-2,3,2
COc1cccc(C2C=C(c3ccc(Br)s3)Nc3ncnn32)c1OC (configuration not stated),34*,-3,13,32,2,-34
C/C=C(\C)C(=O)OC1CC(C)(C)C[C@H]2C3=CC[C@@H]4[C@@]5(C)CCC(O[C@@H]6O[C@@H](C(=O)O)[C@@H](O)C(O[C@@H]7OC[C@H](O)[C@@H](O)[C@@H]7O[C@@H]7OC(CO)C(O)[C@@H](O)[C@@H]7O)C6O[C@@H]6OC(CO)C(O)C(O)C6O)[C@@](C)(CO)[C@@H]5CC[C@]4(C)[C@]3(C)CC(O)[C@@]12CO (some centres not stated),x,x,x,x,7,0
O=C(c1ccco1)N1CCN(Cc2csc(-c3ccccc3Cl)n2)CC1,4,-2,x,3,7,2
N#CC(NC(=O)OCc1ccccc1)c1ccccc1 (configuration not stated),3,1,x,5,3,7
NC(=S)n1[nH]c(-c2ccc([N+](=O)[O-])cc2)c(N=Nc2ccccc2[N+](=O)[O-])c1=O,x,x,36,x,x,3
COCCN(CCOC)Cc1c(O)ccc2c1O/C(=C\c1ccc(C)o1)C2=O,34*,u,x,24,-4,-67
Cc1ccc(C(=O)NNC(=O)c2ccc(S(=O)(=O)N3CCCCC3)cc2)cc1,x,x,x,x,3,-8
CC1(C)OC2CC3C4CC(F)C5=CC(=O)C=CC5(C)C4(F)C(O)CC3(C)C2(C(=O)CO)O1 (configuration not stated),57*,0,x,53*,12,3
COc1ccccc1N1CCN(/N=C/c2cccc(Cl)c2)CC1,33*,1,x,-5,4,1
CN(C)c1ccc(/C=N/NC(=O)c2cnc3ccccc3c2)cc1,7,-44*,76*,4,-2,-6
CCCNC(=O)c1c(N)n(-c2ccc3c(c2)OCO3)c2nc3ccccc3nc12,9,-1,-18,5,10,10
SMILES,Bcl-xL primary,MEX-5 binding,EBV gp42 inh,MCL1 BIM primary,GLD-1 TGE inh,E coli Lon inh
CCN(CC)c1ccc(N)cc1,-4,x,x,-13,-9,-19
Cc1ccc(C(=O)O)cc1-c1ccc(C=C2C(=O)c3ccccc3C2=O)o1,-7,1,-167,-1,-10,-17
COC(=O)c1ccc(C)c(NC(=O)CCSc2ccc(Cl)cc2)c1,0,-2,99*,-6,8,-16
O=C1OC(/C(=C\Nc2ccc(F)cc2F)[N+](=O)[O-])c2ccccc21 (configuration not stated),8,-2,-2,2,5,-6
Cc1cc[n+](-c2[nH]c(=O)sc2/C=N/N=C(\[O-])c2ccncc2)cc1,38*,-23,x,49*,20,13
CCOc1ccc(-c2nc(N)ncc2Oc2ccc(OC)cc2)c(O)c1,4,-1,-5,0,6,-2
COCCCNC(=O)c1cc(-c2cccnc2)nc2ccc(S(=O)(=O)N3CCCCCC3)cc12,1,-3,x,2,-2,-2
Cc1[nH]n(C(N)=S)c(=O)c1N=Nc1cccc([N+](=O)[O-])c1C,6,-6,x,11,-2,4
CC1CCc2c(sc3nc(CN4CCOCC4)nc(NS(=O)(=O)c4cccc([N+](=O)[O-])c4)c23)C1 (configuration not stated),-2,1,59*,4,1,0
COc1ccc(OC)c(S(=O)(=O)Nc2ccc(O)c(Sc3ncn[nH]3)c2)c1,9,-34*,-8,16,4,0
CC(C)Sc1nc2ccccc2c(=O)[nH]1,0,0,-2,-1,-1,-19
CCN(CC)c1ccc2cc(C#N)c(=O)oc2c1,-12,-57*,29,-25,-39,-30
Fc1ccc(Nc2cccc3nccnc23)cc1,3,0,-10,9,10,-4
C=CCn1c(=O)/c(=C\c2ccccn2)s/c1=C(/C#N)C(=O)NCC1CCCO1 (configuration not stated),-1,-28*,3,-5,4,-9
C=CCc1cccc(C=Nc2cc(Br)ccc2O)c1O,8,1,101*,7,3,-7
O=C(NNc1ccccn1)C(=O)NNS(=O)(=O)c1ccc(F)cc1,-1,-31*,-6,-1,-5,-5
Clc1ccc(-c2nnc3sc(-c4ccc(Br)o4)nn23)cc1,25,x,-13,36,58*,11
Cc1ccc(S(=O)(=O)NNC(=S)Nc2ccc(Cl)cc2)cc1,-6,-3,8,-7,0,-2
CCN(CC)CCN1CCn2c3c(c4cc(C)ccc42)CCCC31 (configuration not stated),36*,-13,1,46*,10,8
CC1=NN(c2ccc(C(=O)O)c(N)c2)C(=O)C1,21,-39*,-17,20,-2,-7
CCN1C(=O)/C(=C\c2cccs2)C(C(=O)OC)=C1C,2,-78*,-22,-3,-5,-3
O=C(O)c1cc(O)c2c(c1)[C@H]([C@H]1c3cc(C(=O)O)cc(O)c3C(=O)c3c(O[C@@H]4O[C@H](CO)[C@@H](O)[C@H](O)[C@H]4O)cccc31)c1cccc(OC3O[C@H](CO)[C@@H](O)[C@H](O)[C@H]3O)c1C2=O (some centres not stated),94*,-98*,x,110*,29,3
